About 8,800 targets were measured; listed, in parts, are those with a hit and a random draw of the rest. About 0.5% of all pairs of compound and target were hits.
Key:
Assay in all cases: log2 fold change, soluble protein after heating vs DMSO (PISA); higher = thermal stabilisation; K562 lysate, 10 uM; active = over 0.2 and 3.5 SD of the protein, either way, in both replicates (recomputed)
ibrutinib = compound: C=CC(=O)N1CCC[C@@H](n2nc(-c3ccc(Oc4ccccc4)cc3)c3c(N)ncnc32)C1 [ibrutinib]
Procedure, shortened: (§1)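 A 30 min treatment with 10 μM compound was applied to crude K562 extract at 1 mg/mL protein in PBS pH 7.4 with 1 mM MgCl2. Heating for 3 min spanned 48°C-58°C, after which aliquots were pooled, adjusted to 0.5% NP-40 at 4°C and spun at 21,000xg for 90 min. TMTpro 16plex LC-MS/MS of the supernatant, with channel sums equalised, gave values recorded as log-two fold change in thermal stability against solvent controls, from duplicates.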

[1] = compound: CC(=O)c1cnc2ccc(-c3cc(Cl)c(O)c(Cl)c3)nc2c1N[C@H]1CC[C@H](CN(C)C)CC1
Procedure, shortened: as §1

ralimetinib = compound: CC(C)(C)Cn1c(N)nc2ccc(-c3[nH]c(C(C)(C)C)nc3-c3ccc(F)cc3)nc21 [ralimetinib]
Procedure, shortened: as §1

[2] = compound: CC(C)(O)CC(=O)NCCn1ccc2ncnc(Nc3ccc(Oc4cccc(C(F)(F)F)c4)c(Cl)c3)c21
Procedure, shortened: as §1

[3] = compound: CC(C)C1=C2N=C(C=C(N2N=C1)NCC3=CC=CC=C3)NCCCCCCN
Procedure, shortened: as §1

[4] = compound: CC1=C(C(CC(=O)N1)C2=CC=C(C=C2)C(F)(F)F)C(=O)NC3=C(C=C4C(=C3)C=NN4)F
Procedure, shortened: as §1

[5] = compound: CC1=C(C2=C(C=C1)C(=O)C3=CC=CC=C3N2CCCN)C
Procedure, shortened: as §1

[6] = compound: CC1=C(C=C(C=C1)NC(=O)C2=CC(=CC=C2)C(C)(C)C#N)NC3=CC4=C(C=C3)N=CN(C4=O)C
Procedure, shortened: as §1

[7] = compound: CC1=C(C=C(C=C1)NC(=O)C2=CC(=CC=C2)N(C)C)NC(=O)C3=CC=C(C=C3)O
Procedure, shortened: as §1

[8] = compound: CC1=CC=C(C=C1)SC2=C3C=C(SC3=CN=C2)C(=O)N
Procedure, shortened: as §1

vemurafenib = compound: CCCS(=O)(=O)Nc1ccc(F)c(C(=O)c2c[nH]c3ncc(-c4ccc(Cl)cc4)cc23)c1F [vemurafenib]
Procedure, shortened: as §1

[9] = compound: CCCS(=O)(=O)Nc1ccc(F)c(C(=O)c2c[nH]c3ncc(Cl)cc23)c1F
Procedure, shortened: as §1

barasertib = compound: CCN(CCCOc1ccc2c(Nc3cc(CC(=O)Nc4cccc(F)c4)[nH]n3)ncnc2c1)CCOP(=O)(O)O [barasertib]
Procedure, shortened: as §1

[10] = compound: CC[C@@H]1C(=O)N(C)c2cnc(Nc3ccc(C(=O)NC4CCN(C)CC4)cc3OC)nc2N1C1CCCC1
Procedure, shortened: as §1

volasertib = compound: CC[C@@H]1C(=O)N(C)c2cnc(Nc3ccc(C(=O)N[C@H]4CC[C@H](N5CCN(CC6CC6)CC5)CC4)cc3OC)nc2N1C(C)C [volasertib]
Procedure, shortened: as §1

[11] = compound: CCn1c(C(=O)N(C2CC2)C2CC2)cc2c3c(ncn3C)c(Nc3cc(C)n(C)n3)nc21
Procedure, shortened: as §1

[12] = compound: CCn1cc(-c2ccnc3[nH]c(-c4cccc(CN(C)C)c4)cc23)c(-c2ccc(NC(=O)N(C)C)cc2)n1
Procedure, shortened: as §1

[13] = compound: CN1CCC(CNc2ccc3ncc(-c4cccc(OC(F)(F)F)c4)n3n2)CC1
Procedure, shortened: as §1

saracatinib = compound: CN1CCN(CCOc2cc(OC3CCOCC3)c3c(Nc4c(Cl)ccc5c4OCO5)ncnc3c2)CC1 [saracatinib]
Procedure, shortened: as §1

sotrastaurin = compound: CN1CCN(c2nc(C3=C(c4c[nH]c5ccccc45)C(=O)NC3=O)c3ccccc3n2)CC1 [sotrastaurin]
Procedure, shortened: as §1

Chain of UniProt Q562R1 (Q562R1 whole entry, looked up): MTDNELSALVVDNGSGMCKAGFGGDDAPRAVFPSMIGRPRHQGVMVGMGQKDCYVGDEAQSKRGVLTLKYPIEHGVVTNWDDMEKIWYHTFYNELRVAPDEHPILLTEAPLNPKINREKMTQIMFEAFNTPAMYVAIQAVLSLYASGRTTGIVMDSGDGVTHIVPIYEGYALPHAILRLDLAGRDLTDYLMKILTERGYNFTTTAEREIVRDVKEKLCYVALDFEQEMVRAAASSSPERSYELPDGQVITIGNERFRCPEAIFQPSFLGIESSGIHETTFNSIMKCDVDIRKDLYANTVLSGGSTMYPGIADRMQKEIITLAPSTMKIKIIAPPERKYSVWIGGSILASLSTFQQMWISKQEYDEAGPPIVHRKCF
Chain of UniProt Q99758 (Q99758 whole entry, looked up): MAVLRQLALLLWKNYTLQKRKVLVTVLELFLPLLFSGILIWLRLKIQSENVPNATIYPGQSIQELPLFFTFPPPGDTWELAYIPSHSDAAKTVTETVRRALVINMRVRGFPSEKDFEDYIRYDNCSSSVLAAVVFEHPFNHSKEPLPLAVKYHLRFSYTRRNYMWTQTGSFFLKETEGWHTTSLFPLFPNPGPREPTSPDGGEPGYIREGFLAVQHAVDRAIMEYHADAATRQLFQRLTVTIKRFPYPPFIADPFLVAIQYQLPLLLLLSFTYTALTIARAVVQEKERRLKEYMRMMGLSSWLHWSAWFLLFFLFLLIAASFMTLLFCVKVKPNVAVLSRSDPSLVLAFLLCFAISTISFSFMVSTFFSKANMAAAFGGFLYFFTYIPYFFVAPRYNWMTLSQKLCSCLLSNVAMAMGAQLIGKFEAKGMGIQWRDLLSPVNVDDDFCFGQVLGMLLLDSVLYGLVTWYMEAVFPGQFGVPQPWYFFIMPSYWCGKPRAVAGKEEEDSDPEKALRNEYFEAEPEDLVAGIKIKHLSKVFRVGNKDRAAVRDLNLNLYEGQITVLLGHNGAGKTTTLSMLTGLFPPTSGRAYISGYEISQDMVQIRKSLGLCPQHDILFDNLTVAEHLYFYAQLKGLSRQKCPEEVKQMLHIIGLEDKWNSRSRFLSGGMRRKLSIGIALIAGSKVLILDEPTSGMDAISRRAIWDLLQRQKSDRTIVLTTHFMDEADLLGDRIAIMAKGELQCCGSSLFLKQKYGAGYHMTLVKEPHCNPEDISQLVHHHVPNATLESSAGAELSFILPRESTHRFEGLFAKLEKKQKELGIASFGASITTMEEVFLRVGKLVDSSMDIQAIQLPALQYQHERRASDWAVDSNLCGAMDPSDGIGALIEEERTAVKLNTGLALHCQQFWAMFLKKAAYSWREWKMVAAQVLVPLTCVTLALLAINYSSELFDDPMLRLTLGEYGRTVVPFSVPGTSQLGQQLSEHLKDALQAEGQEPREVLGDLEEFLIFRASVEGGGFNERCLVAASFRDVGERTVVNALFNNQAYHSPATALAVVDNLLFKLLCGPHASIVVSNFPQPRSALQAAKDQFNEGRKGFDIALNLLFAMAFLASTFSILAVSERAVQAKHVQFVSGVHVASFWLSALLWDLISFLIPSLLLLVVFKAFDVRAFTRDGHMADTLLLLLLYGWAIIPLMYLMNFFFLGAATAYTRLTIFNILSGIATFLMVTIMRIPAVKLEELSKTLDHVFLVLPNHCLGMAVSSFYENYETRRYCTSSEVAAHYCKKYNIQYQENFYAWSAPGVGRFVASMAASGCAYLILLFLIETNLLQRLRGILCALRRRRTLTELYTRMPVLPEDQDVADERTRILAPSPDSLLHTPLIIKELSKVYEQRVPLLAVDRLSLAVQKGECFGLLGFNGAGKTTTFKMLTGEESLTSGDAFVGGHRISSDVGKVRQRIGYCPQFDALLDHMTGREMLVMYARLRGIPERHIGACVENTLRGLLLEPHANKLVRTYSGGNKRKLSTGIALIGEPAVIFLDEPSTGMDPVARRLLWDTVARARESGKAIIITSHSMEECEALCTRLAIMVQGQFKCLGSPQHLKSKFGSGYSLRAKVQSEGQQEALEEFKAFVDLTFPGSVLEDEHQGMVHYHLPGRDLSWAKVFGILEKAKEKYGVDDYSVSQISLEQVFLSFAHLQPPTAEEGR
Chain of UniProt Q9UKA4 (Q9UKA4 whole entry, looked up): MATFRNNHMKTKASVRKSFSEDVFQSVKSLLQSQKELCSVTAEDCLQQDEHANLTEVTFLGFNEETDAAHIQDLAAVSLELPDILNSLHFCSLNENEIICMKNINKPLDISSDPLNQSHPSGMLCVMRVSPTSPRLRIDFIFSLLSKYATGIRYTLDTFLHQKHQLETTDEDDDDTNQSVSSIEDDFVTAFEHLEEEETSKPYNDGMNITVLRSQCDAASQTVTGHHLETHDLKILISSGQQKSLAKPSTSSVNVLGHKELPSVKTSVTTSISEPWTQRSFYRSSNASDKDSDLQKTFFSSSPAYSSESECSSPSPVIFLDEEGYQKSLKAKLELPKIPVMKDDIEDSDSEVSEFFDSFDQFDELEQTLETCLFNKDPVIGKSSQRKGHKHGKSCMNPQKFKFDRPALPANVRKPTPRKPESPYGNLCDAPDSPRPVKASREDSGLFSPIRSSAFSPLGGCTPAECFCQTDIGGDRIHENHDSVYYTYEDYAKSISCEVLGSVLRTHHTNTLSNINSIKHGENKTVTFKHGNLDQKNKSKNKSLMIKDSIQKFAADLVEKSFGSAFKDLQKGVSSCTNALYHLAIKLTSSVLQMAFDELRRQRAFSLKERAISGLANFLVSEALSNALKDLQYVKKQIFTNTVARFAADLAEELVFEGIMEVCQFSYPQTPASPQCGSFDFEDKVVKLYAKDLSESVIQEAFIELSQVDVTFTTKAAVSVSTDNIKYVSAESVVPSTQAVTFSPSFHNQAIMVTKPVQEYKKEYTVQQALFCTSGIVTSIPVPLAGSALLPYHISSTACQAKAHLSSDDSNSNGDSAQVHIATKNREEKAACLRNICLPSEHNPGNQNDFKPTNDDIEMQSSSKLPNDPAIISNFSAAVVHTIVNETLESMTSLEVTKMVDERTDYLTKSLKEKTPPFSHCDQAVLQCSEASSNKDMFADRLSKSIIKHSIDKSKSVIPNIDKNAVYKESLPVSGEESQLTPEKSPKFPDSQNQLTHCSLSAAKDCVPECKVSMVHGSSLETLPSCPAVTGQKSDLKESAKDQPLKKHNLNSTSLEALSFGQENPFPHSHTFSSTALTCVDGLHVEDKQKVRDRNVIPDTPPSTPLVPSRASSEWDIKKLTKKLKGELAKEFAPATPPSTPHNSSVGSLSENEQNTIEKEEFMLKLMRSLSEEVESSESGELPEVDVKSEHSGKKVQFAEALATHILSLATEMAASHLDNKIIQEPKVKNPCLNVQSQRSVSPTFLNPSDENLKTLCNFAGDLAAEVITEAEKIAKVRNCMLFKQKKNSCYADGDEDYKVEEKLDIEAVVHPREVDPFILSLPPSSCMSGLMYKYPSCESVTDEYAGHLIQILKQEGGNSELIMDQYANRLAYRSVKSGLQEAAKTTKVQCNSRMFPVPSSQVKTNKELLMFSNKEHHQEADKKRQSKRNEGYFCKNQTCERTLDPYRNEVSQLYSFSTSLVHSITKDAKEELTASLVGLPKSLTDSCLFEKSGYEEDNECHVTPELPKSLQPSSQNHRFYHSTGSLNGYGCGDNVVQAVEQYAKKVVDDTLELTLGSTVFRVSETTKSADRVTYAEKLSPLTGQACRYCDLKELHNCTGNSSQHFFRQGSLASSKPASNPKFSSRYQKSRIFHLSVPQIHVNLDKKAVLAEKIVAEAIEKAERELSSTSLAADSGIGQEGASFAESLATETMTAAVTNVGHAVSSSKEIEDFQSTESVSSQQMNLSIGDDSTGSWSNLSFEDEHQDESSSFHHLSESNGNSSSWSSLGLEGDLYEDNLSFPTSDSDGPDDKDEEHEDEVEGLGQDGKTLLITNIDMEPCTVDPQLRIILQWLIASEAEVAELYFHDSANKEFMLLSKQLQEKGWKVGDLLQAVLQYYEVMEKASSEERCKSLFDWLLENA
Chain of UniProt Q9NQW6 (Q9NQW6 whole entry, looked up): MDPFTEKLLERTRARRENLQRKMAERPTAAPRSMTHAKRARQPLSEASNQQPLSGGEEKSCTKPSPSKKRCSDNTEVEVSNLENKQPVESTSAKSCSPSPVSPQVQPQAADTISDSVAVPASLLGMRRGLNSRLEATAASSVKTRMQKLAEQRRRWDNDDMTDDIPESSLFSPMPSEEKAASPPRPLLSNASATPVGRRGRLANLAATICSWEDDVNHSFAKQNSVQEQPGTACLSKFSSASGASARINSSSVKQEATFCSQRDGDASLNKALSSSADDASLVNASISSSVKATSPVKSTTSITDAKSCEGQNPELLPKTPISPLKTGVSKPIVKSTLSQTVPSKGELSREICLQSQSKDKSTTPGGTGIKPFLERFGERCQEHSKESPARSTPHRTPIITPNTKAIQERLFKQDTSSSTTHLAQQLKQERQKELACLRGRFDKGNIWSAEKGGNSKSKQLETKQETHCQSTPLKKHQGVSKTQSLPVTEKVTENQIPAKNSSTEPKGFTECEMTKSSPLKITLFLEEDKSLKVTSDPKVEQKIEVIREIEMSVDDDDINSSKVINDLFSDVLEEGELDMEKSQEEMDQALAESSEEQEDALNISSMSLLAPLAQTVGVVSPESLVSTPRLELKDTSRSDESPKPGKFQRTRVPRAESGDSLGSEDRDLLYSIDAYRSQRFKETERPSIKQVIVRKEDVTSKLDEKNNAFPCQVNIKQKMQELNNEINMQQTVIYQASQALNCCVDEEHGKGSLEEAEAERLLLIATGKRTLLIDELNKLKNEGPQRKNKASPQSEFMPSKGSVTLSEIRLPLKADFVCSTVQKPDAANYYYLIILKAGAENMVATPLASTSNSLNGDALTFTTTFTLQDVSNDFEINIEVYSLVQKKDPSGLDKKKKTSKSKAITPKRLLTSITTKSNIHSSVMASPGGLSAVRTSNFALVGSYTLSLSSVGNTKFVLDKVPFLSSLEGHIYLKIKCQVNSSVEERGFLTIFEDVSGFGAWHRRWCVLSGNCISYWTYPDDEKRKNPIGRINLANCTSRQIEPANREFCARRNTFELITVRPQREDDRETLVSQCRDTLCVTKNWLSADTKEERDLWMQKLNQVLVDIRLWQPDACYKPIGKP

Row | Target | log2 fold change (ibrutinib) | log2 fold change [1] | log2 fold change (ralimetinib) | log2 fold change [2] | log2 fold change [3] | log2 fold change [4] | log2 fold change [5] | log2 fold change [6] | log2 fold change [7] | log2 fold change [8] | log2 fold change (vemurafenib) | log2 fold change [9] | log2 fold change (barasertib) | log2 fold change [10] | log2 fold change (volasertib) | log2 fold change [11] | log2 fold change [12] | log2 fold change [13] | log2 fold change (saracatinib) | log2 fold change (sotrastaurin)
1 | AKAP11 (UniProt Q9UKA4) | 0.032 (inactive) | -0.111 (inactive) | 0.058 (inactive) | -0.068 (inactive) | 0.054 (inactive) | 0.065 (inactive) | -0.015 (inactive) | -0.002 (inactive) | 0.003 (inactive) | 0.085 (inactive) | -0.272 (inactive) | -0.029 (inactive) | 0.082 (inactive) | 0.051 (inactive) | 0.038 (inactive) | -0.055 (inactive) | 0.044 (inactive) | -0.024 (inactive) | 0.028 (inactive) | -0.103 (inactive)
2 | AGTPBP1 (UniProt Q9UPW5) | -0.255 (inactive) | 0.001 (inactive) | 0.013 (inactive) | -0.058 (inactive) | 0.008 (inactive) | -0.026 (inactive) | 0.051 (inactive) | 0.077 (inactive) | 0.005 (inactive) | 0.012 (inactive) | 0.151 (inactive) | 0.075 (inactive) | -0.223 (inactive) | 0.036 (inactive) | -0.089 (inactive) | -0.013 (inactive) | 0.013 (inactive) | -0.409 (active) | 0.108 (inactive) | -0.126 (inactive)
3 | ANLN (UniProt Q9NQW6) | 0.025 (inactive) | -0.027 (inactive) | 0.02 (inactive) | -0.001 (inactive) | -0.014 (inactive) | 0.02 (inactive) | -0.01 (inactive) | 0.026 (inactive) | 0.029 (inactive) | -0.04 (inactive) | -0.012 (inactive) | 0.019 (inactive) | 0.003 (inactive) | 0.01 (inactive) | -0.014 (inactive) | -0.035 (inactive) | -0.067 (inactive) | -0.014 (inactive) | 0.002 (inactive) | 0.009 (inactive)
4 | ABL1 isoform 2 (UniProt P00519) | 0.157 (inactive) | 0.077 (inactive) | 0.019 (inactive) | 0.024 (inactive) | -0.017 (inactive) | -0.014 (inactive) | -0.01 (inactive) | 0.048 (inactive) | 0.011 (inactive) | -0.043 (inactive) | 0.05 (inactive) | 0.125 (inactive) | 0.031 (inactive) | -0.03 (inactive) | -0.012 (inactive) | -0.048 (inactive) | 0.156 (inactive) | -0.097 (inactive) | – | -0.012 (inactive)
5 | AIMP1 isoform 2 (UniProt Q12904) | 0.009 (inactive) | 0.012 (inactive) | 0.026 (inactive) | 0.018 (inactive) | 0.022 (inactive) | -0.026 (inactive) | 0.005 (inactive) | -0.014 (inactive) | -0.006 (inactive) | 0.006 (inactive) | 0.001 (inactive) | 0.018 (inactive) | 0.015 (inactive) | -0.036 (inactive) | -0.057 (inactive) | 0.025 (inactive) | -0.024 (inactive) | -0.081 (inactive) | 0.023 (inactive) | -0.001 (inactive)
6 | ACSL1 (UniProt P33121) | 0.009 (inactive) | 0.008 (inactive) | -0.004 (inactive) | -0.075 (inactive) | 0.01 (inactive) | 0.024 (inactive) | 0.004 (inactive) | -0.01 (inactive) | 0.026 (inactive) | -0.004 (inactive) | 0.021 (inactive) | 0.023 (inactive) | 0.046 (inactive) | -0.054 (inactive) | -0.1 (inactive) | 0.038 (inactive) | -0.014 (inactive) | -0.242 (inactive) | -0.066 (inactive) | -0.002 (inactive)
7 | ANP32A (UniProt P39687) | 0.003 (inactive) | -0.003 (inactive) | 0.002 (inactive) | 0.188 (inactive) | -0.041 (inactive) | -0.029 (inactive) | 0.079 (inactive) | -0.025 (inactive) | -0.046 (inactive) | -0.018 (inactive) | -0.025 (inactive) | 0.052 (inactive) | -0.007 (inactive) | -0.011 (inactive) | 0.006 (inactive) | -0.008 (inactive) | -0.085 (inactive) | 0.062 (inactive) | -0.033 (inactive) | -0.002 (inactive)
8 | AKAP8 (UniProt O43823) | 0 (inactive) | -0.019 (inactive) | -0.039 (inactive) | -0.084 (inactive) | -0.009 (inactive) | 0.076 (inactive) | -0.056 (inactive) | -0.158 (inactive) | 0.016 (inactive) | -0.03 (inactive) | 0.006 (inactive) | 0.044 (inactive) | 0.056 (inactive) | -0.009 (inactive) | -0.03 (inactive) | -0.013 (inactive) | -0.056 (inactive) | 0.044 (inactive) | 0.075 (inactive) | 0.008 (inactive)
9 | ACTBL2 (UniProt Q562R1) | 0.001 (inactive) | -0.016 (inactive) | 0.006 (inactive) | 0.082 (inactive) | -0.034 (inactive) | 0.086 (inactive) | 0.069 (inactive) | -0.043 (inactive) | 0.017 (inactive) | 0.123 (inactive) | -0.097 (inactive) | 0.089 (inactive) | -0.117 (inactive) | 0.098 (inactive) | -0.166 (inactive) | 0.105 (inactive) | 0.417 (inactive) | -0.023 (inactive) | -0.108 (inactive) | 0.049 (inactive)
10 | ANAPC7 (UniProt Q9UJX3) | -0.007 (inactive) | 0.002 (inactive) | 0.015 (inactive) | -0.009 (inactive) | 0.001 (inactive) | 0.01 (inactive) | 0.002 (inactive) | 0.022 (inactive) | 0.023 (inactive) | 0.01 (inactive) | -0.026 (inactive) | 0.033 (inactive) | -0.02 (inactive) | -0.035 (inactive) | -0.029 (inactive) | 0.016 (inactive) | -0.022 (inactive) | -0.03 (inactive) | 0.025 (inactive) | -0.001 (inactive)
11 | AGO4 (UniProt Q9HCK5) | 0.034 (inactive) | -0.035 (inactive) | 0.022 (inactive) | -0.011 (inactive) | -0.049 (inactive) | 0.025 (inactive) | 0.05 (inactive) | 0 (inactive) | -0.013 (inactive) | -0.024 (inactive) | 0.033 (inactive) | 0.003 (inactive) | 0.04 (inactive) | -0.003 (inactive) | 0.017 (inactive) | -0.003 (inactive) | 0.036 (inactive) | 0.041 (inactive) | -0.011 (inactive) | -0.021 (inactive)
12 | ACVR1 (UniProt Q04771) | -0.047 (inactive) | – | – | – | – | -0.152 (inactive) | -0.02 (inactive) | – | – | – | – | – | -0.115 (inactive) | – | – | – | -0.244 (inactive) | 0.815 (active) | – | –
13 | ALG3 (UniProt Q92685) | -0.163 (inactive) | 0.03 (inactive) | -0.007 (inactive) | -0.032 (inactive) | -0.278 (inactive) | – | 0.014 (inactive) | -0.024 (inactive) | 0.042 (inactive) | 0.03 (inactive) | 0.084 (inactive) | -0.011 (inactive) | 0.031 (inactive) | 0.012 (inactive) | 0.01 (inactive) | 0.032 (inactive) | -0.371 (inactive) | 0.06 (inactive) | 0.068 (inactive) | 0.029 (inactive)
14 | ABCC5 (UniProt O15440) | -0.109 (inactive) | 0.012 (inactive) | -0.216 (inactive) | -0.145 (inactive) | -0.015 (inactive) | – | -0.094 (inactive) | 0.019 (inactive) | 0.187 (inactive) | -0.019 (inactive) | -0.603 (active) | -0.001 (inactive) | -0.034 (inactive) | -0.067 (inactive) | -0.136 (inactive) | 0.145 (inactive) | -0.137 (inactive) | -0.022 (inactive) | 0.013 (inactive) | 0.018 (inactive)
15 | ABCA3 (UniProt Q99758) | -0.036 (inactive) | -0.002 (inactive) | -0.041 (inactive) | -0.13 (inactive) | -0.023 (inactive) | – | -0.112 (inactive) | 0.062 (inactive) | -0.028 (inactive) | 0.128 (inactive) | 0.114 (inactive) | -0.044 (inactive) | 0.057 (inactive) | -0.009 (inactive) | 0.089 (inactive) | -0.163 (inactive) | -0.086 (inactive) | 0.051 (inactive) | -0.05 (inactive) | 0.031 (inactive)
16 | ALDH3A1 (UniProt P30838) | – | -0.197 (inactive) | -0.274 (inactive) | -0.259 (inactive) | 0.04 (inactive) | – | 1.23 (active) | 0.432 (inactive) | -0.001 (inactive) | -0.119 (inactive) | – | 0.014 (inactive) | – | – | 0.035 (inactive) | -0.399 (inactive) | -0.618 (inactive) | 0.216 (inactive) | 1.2 (active) | -0.007 (inactive)

Source: the supplement of paper PMC10849652
